PubChem BioAssay AID720518 (National Center for Advancing Translational Sciences (NCATS), 2013)
Inconclusive results are not listed. Activity calls are given as the source filed them. The call rests on the fitted dose curve.
Potency means the concentration at half of the fitted maximal effect.

Test: qHTS for Inhibitors of Cell Surface uPA Generation: Wild-type Protective Antigen (WT-PrAg) Counterscreen for Cherry-picked Compounds; on activity (protection): 0% is about no effect
Settings: cells, WT protective antigen toxicity counterscreen; series mostly up to 115 µM; activity (protection): at the top concentration
In the case of `COc1ccc(C(c2sc3nc(C)nn3c2O)N2CCC(C(N)=O)CC2)cc1OC` (stereo not given), the “activity (protection)” value was -1.53% (inactive).
For `COc1ccc(CCNC(=O)Cn2c(=O)n(-c3cc(F)ccc3F)c(=O)c3sccc32)cc1OC`, the “activity (protection)” value was 1.12% (inactive).
For `O=C(Nc1ccc(Cl)cc1)Nc1nnc(-c2ccncc2)s1`, the “activity (protection)” value was -2.16% (inactive).
In the case of `O=C(NCCCn1ccnc1)C(=O)NCC(c1cccnc1)N1CCN(c2ccc(F)cc2)CC1` (stereo not given), the “activity (protection)” value was 0.272% (inactive).
In the case of `Cn1c(C2CCCCC2)nc2cc(N)ccc21`, the “activity (protection)” value was -1.75% (inactive).
With `COc1ccc(C2=Nc3ccccc3C2(O)CCN2C(=O)c3ccccc3C2=O)cc1` (stereo not given) the “activity (protection)” value was -1.2% (inactive).
In the case of `CCC(C)C1NC(=O)C2CCCN2C(=O)C(CC(C)C)OC(=O)CCNC(=O)C(C)N(C)C(=O)C(C(C)C)N(C)C1=O` (stereo not given), the Potency was 3.69 µM (active).
For `Cc1nc2ccc(Br)cn2c1C(=O)N/N=C\c1ccccc1Cl`, the “activity (protection)” value was 1.22% (inactive).
With `COc1ccc(C2=NS(=O)(=O)N(C)C(C(=O)NCc3ccccn3)=C2)cc1` the “activity (protection)” value was -1.14% (inactive).
In the case of `Cc1ccc(Cl)cc1NC(=O)c1ccccc1OCC(=O)N1CCOCC1`, the “activity (protection)” value was 1.55% (inactive).
With `CCN1CCN(Cc2ccc(NC(=O)c3cc(NC(=O)c4cncc(-c5cccs5)c4)cc(OC)c3)cc2C(F)(F)F)CC1` the “activity (protection)” value was -0.909% (inactive).
With `O=C(NCc1ccccn1)C1CCN(C(=O)c2cc3sccc3n2Cc2ccc(F)cc2)CC1` the “activity (protection)” value was -1.98% (inactive).
For `CCN(CC)S(=O)(=O)c1ccc(NC(=S)Nc2ccc(F)cc2)cc1`, the “activity (protection)” value was -1.28% (inactive).
For `Cn1c(SCC(=O)NCCc2ccccc2)ncc(C(=O)Nc2ccc(F)cc2)c1=O`, the “activity (protection)” value was 0.399% (inactive).
With `CCc1ccc(NC(=O)Cn2cnc([N+](=O)[O-])c2)cc1` the “activity (protection)” value was -0.969% (inactive).
With `CN(CC(=O)NCc1ccco1)CC(=O)Nc1c(Cl)cccc1Cl` the “activity (protection)” value was 0.145% (inactive).
In the case of `CC1(C)C([N+](=O)[O-])C(c2ccc(F)cc2)NC(c2ccc(F)cc2)C1[N+](=O)[O-]` (stereo not given), the “activity (protection)” value was 6.17% (inactive).
In the case of `COc1ccc(C(=O)CC2(C(=O)O)CCCCC2)cc1`, the “activity (protection)” value was -0.719% (inactive).
In the case of `Cc1ccc(CN2CCN(Cc3cc4ccccc4o3)CC2CCO)cc1` (stereo not given), the “activity (protection)” value was -0.17% (inactive).
For `CCCc1nn2c(=O)cc(CSCC(=O)Nc3ccccc3)nc2s1`, the “activity (protection)” value was 1.46% (inactive).
For `O=C(NC(=S)Nc1c(F)cc(F)cc1Br)c1ccc2c(c1)OCCO2`, the “activity (protection)” value was 0.392% (inactive).
For `O=C(NCc1ccc(F)cc1)c1cc(S(=O)(=O)N2CCCCC2)ccc1N1CCOCC1`, the “activity (protection)” value was -0.974% (inactive).
In the case of `O=C(C[C@H]1C[C@H](C(=O)N2CCOCC2)[C@@]2(CCC3CCCC3)c3[nH]c4cc(-c5ccco5)ccc4c3CCN2C1=O)NCc1cccc(C(F)(F)F)c1`, the “activity (protection)” value was -0.785% (inactive).
For `COc1ccc(NC(=O)CN2C(=O)CSc3ncccc32)cc1`, the “activity (protection)” value was 1.25% (inactive).
In the case of `O=C(CN1CCOC1=O)N1CCCC(Nc2ccc(F)c(F)c2)C1` (stereo not given), the “activity (protection)” value was -0.513% (inactive).
In the case of `COc1ccc(OC)c(NC(=O)C2CCCN2C(=O)C2CCC(C)CC2)c1` (stereo not given), the “activity (protection)” value was 0.0243% (inactive).
For `CC(=O)NC(=S)Nc1ccc([N+](=O)[O-])cc1C`, the “activity (protection)” value was 4.08% (inactive).
With `COc1cc2cc(CN(CCN3CCOCC3)C(=O)Nc3ccc(F)cc3)c(=O)[nH]c2cc1OC` the “activity (protection)” value was -0.0352% (inactive).
In the case of `COc1ccc(OC)c(N2C(=O)CC(Cc3cc(C)cc(C)c3)C2=O)c1` (stereo not given), the “activity (protection)” value was -0.552% (inactive).
In the case of `O=C(N/N=C/c1cccnc1)c1ccccc1[N+](=O)[O-]`, the “activity (protection)” value was -1.19% (inactive).
With `COc1ccc(CNC(=O)C2(CC3CC(c4ccccc4)=NO3)CCNCC2)cc1` (stereo not given) the “activity (protection)” value was -2.06% (inactive).
In the case of `CCOc1cc(S(=O)(=O)NC2CC(C)(C)NC(C)(C)C2)ccc1Cl`, the “activity (protection)” value was 0.451% (inactive).
For `COc1ccc(-c2nn(CCC#N)cc2C(=O)Nc2cccc([N+](=O)[O-])c2)cc1OC`, the “activity (protection)” value was -1.26% (inactive).
In the case of `COCCOc1ccc(C(F)(F)F)cc1NC(=O)COC(=O)Cc1c[nH]c2ccccc12`, the “activity (protection)” value was -0.946% (inactive).
With `COc1cccc(NC(=O)N2C3CCCC2CC(NC(C)=O)C3)c1` (stereo not given) the “activity (protection)” value was 0.204% (inactive).
For `O=C(CCS(=O)(=O)c1ccc2c(c1)NC(=O)CS2)NCCc1ccc(Cl)cc1`, the “activity (protection)” value was 0.14% (inactive).
For `Cc1cc(SCc2ccc(Cl)cc2)nc(=O)[nH]1`, the “activity (protection)” value was -2.11% (inactive).
For `COc1ccc(C[C@@H]2OC3(C=CC(=O)C=C3)O[C@H]2Cc2ccc(OC)cc2)cc1`, the “activity (protection)” value was -2.08% (inactive).
With `Clc1ccccc1N1CCN(c2ncnc3nc[nH]c23)CC1` the “activity (protection)” value was -0.131% (inactive).
With `CC(C)(C)NC(=O)C(c1cccs1)N(C(=O)c1csnn1)c1ccccc1F` (stereo not given) the “activity (protection)” value was -0.113% (inactive).
